Measurements from PubChem BioAssay AID588852 (The Scripps Research Institute Molecular Screening Center, 2011).
The campaign covered roughly 360,000 compounds. About 4,600 (1.3%) were called active.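 How the source made its calls: active means percent inhibition above its own plate's cutoff, namely the mean of that plate's compound wells plus 3 SD; inactive means the rest.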 This excerpt belongs to a sample that is enriched for actives.

Target: Muscarinic acetylcholine receptor M1 (Homo sapiens) (UniProt P11229)
Sequence (P11229 whole entry, looked up): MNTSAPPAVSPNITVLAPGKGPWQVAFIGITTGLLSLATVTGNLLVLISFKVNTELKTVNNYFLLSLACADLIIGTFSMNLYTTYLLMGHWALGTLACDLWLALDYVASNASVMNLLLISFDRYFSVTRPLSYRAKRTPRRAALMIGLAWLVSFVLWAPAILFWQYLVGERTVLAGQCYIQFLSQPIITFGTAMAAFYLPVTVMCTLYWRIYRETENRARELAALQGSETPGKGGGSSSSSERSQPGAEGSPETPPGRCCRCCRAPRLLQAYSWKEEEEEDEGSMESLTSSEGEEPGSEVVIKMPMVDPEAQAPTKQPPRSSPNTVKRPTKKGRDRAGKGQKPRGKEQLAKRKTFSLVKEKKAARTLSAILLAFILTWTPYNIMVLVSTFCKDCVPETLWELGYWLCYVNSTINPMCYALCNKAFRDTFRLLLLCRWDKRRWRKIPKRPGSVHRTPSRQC
Assay: human M1 muscarinic receptor antagonists, primary screen, CHO-K1 cells, Fluo-8 calcium fluorescence, 1536-well (AID 588852);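 further: peak over basal fluorescence ratio during 140 s after agonist addition; 0% = ACh EC80 plus DMSO and 100% = DMSO alone without agonist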
Details: CHO-K1 hM1, Fluo-8 calcium fluorescence, ACh EC80 antagonist; at 3 µM; active compounds read high

inhibition, inactive:
Cc1c(C)n(Cc2ccc(Cl)cc2)c2ccc(C(=O)NCCCN3CCOCC3)cc12 12.4%
Cc1cccc(NS(=O)(=O)c2ccc(C)c(C(=O)NCC(c3ccccc3)N(C)C)c2)c1 (stereo not given) -6.04%
Nc1nc2c(ncn2[C@@H]2O[C@H](CNCc3ccc(OCCCN4CCOCC4)cc3)[C@@H](O)[C@H]2O)c(=O)[nH]1 -12.3%
COc1ccc(CNC(=O)C(C)NCc2ccccc2Cl)cc1 (stereo not given) 1.81%
CCN(CC)S(=O)(=O)c1ccc(N2CCOCC2)c(NC(=O)C2CSC3(C)CCC(=O)N23)c1 (stereo not given) -11.2%
CCOC(=O)c1ccc(N2C(=O)CC(N3CCC(C(=O)OCC)CC3)C2=O)cc1 (stereo not given) 2.05%
CC(=O)Nc1ccc(S(=O)(=O)N2CCC(C(=O)NC3CC3)CC2)cc1 -7.82%
O=C(Nc1cccc(Cl)c1)c1cncn1-c1ccc(F)cc1 -4.54%
Cc1nnc(NC2=NCCCCC2)o1 4.98%
C[C@H]1CN([C@@H](C)CO)S(=O)(=O)c2ccc(Br)cc2O[C@H]1CN(C)C(=O)c1cnccn1 -4.86%
CC1=NC2(CCCc3c2no[n+]3[O-])N(O)C1(C)C (stereo not given) 0.36%
CC(/C=C/c1ccccc1)=N\NC(=O)C1CC1(C)c1ccccc1 (stereo not given) -3.18%
Cc1ccc(N(C(=O)c2sc(C)nc2C)C(C(=O)NC(C)(C)C)c2ccncc2)cc1 (stereo not given) -4.9%
CC(C)CC(=O)Nc1ccc(Cc2ccncc2)cc1 -16.9%
CCOC(=O)C1CCN(Cc2ccc(-c3ccccc3)cc2)CC1 25.5%
CCOc1ccc(OCc2ccc(C(=O)N(C)c3ccccc3)o2)cc1 -7.87%
CCNC(=S)NNC(=O)C1CCN(Cc2ccccc2)CC1 -7.27%
COc1ccccc1N(CC(=O)Nc1c(C)n(C)n(-c2ccccc2)c1=O)S(=O)(=O)c1ccccc1 -20.5%
O=C(NCc1ccccc1Cl)C1CCN(S(=O)(=O)N2CCOCC2)CC1 0.29%
Cc1ccc(S(=O)(=O)NCCC(=O)NC2CCN(Cc3ccccc3)CC2)cc1 -6.1%
O=C(NCCN1CCOCC1)c1ccc2c(c1)N(Cc1cccc(Cl)c1)C(=O)c1ccccc1S2(=O)=O -3.27%
COC(=O)c1ccc(CNC(=O)c2ccc(S(=O)(=O)N3CCCCCC3)cc2)cc1 -11.2%
Cc1cc(C)cc(OCC(=O)Nc2ccc(N3CCOCC3)cc2N2CCOCC2)c1 0.26%
CC(=O)c1ccc(S(=O)(=O)Nc2ccc(C(=O)NCC(c3ccccc3)N(C)C)cc2)cc1 (stereo not given) 16.4%
NC(=O)CC[C@@H]1NC(=O)[C@@H]2CCCN2C(=O)c2cc([N+](=O)[O-])cc(F)c2NCCC[C@@H](C(N)=O)NC1=O -13.1%
COc1ccccc1C(=O)NC(CCSC)C(=O)N1CCN(C(C)=O)CC1 (stereo not given) -18.2%
CN(C)CCOC1c2ccccc2-c2ccccc21 12.7%
Cc1cc(C)c(C)c(S(=O)(=O)Nc2cccnc2)c1C -12.2%
O=C(Nn1cnnc1)c1cc(Cl)ccc1Cl -9.41%
CC(=O)Nc1cc(-c2ccccc2N(C)C)cn2c(-c3ccc(F)c(Cl)c3)cnc12 -16.4%
COc1ccc(Cl)cc1-c1cc(C(=O)Nc2cc(OC)c(OC)c(OC)c2)[nH]n1 0.33%
O=C(NCc1ccc2c(c1)OCO2)c1cc2c(s1)CS(=O)(=O)C2 4.31%
COc1ccc(-n2c(=O)[nH]c3cc(C(=O)NCCc4ccc(OC)c(OC)c4)ccc3c2=O)c(OC)c1 -8.11%
CCCC(=O)N1CCC1(C)C(=O)Nc1ccc(-n2cncn2)cc1 (stereo not given) -15.8%
CCOC(=O)C1(CCOC)CCN(Cc2ccc(C(=O)OC)cc2)CC1 -9.07%
CN(C)c1cc[n+](Cc2ccccc2)cc1 21.7%
CCCCCCCCCCOC(=O)Cn1c(COc2ccc(C)cc2)[n+](C)c2ccccc21 30.8%
Cc1ccc2cc(CCNC(=O)c3ccc4c(c3)OCO4)c(=O)[nH]c2c1 -6.75%
COc1cc(CCN=Cc2ccccc2O)c([N+](=O)[O-])cc1OC 1.04%
CCOc1ccc(NC(=O)COc2ccc(S(=O)(=O)N3CCCC3)cc2)cc1 16%
COc1cccc(NC(=O)CN(C)C(=O)c2cc(Cl)nc3ccccc23)c1 -8.88%
CCN(C(=O)COC(=O)c1c(C)nn(-c2ccccc2)c1Cl)c1c(N)n(Cc2ccccc2)c(=O)[nH]c1=O -4.94%
CCCCNc1c(-c2ccc(OC)c(Sc3ccc(OC)cc3)c2)nc2ccc(Cl)cn12 19.9%
CC(C)(C)Cc1c(C2CCCCC2)nc2ccc(Br)cn12 -23.6%
COc1cccc(OCc2cc(C(=O)N3CCN(C(=O)c4ccco4)CC3)no2)c1 -3.65%
COC(C)(C)[C@]12CC(O)(C(C)C)ON1[C@H]1CCCCC1N2O (stereo not given in full) 2.96%
COc1ccc(-c2csc3ncnc(N4CCN(S(=O)(=O)c5ccccc5C#N)CC4)c23)cc1 -2.61%
C[n+]1cccc(C(=O)O)c1 -30.2%
CC(C)(c1ccccc1)c1ccc(OCCN2CCCC2)cc1 8.05%
CCc1ccc(N2CC(C(=O)NC3=NCCS3)CC2=O)cc1 (stereo not given) -11.6%
CC(C)(C)NC(=O)COc1ccc(CNc2ccc3[nH]c(=O)[nH]c3c2)cc1 -1.62%
COc1ccc(-c2nc3ccc(Br)cn3c2Cc2ccc(C)cc2)cc1OC -18.2%
COc1cccc(NC(=O)COc2cccnc2[N+](=O)[O-])c1 -7.66%
COc1cccc(CNc2nc(NCc3ccccc3OC)nc3ccsc23)c1 24.1%
Cc1nc(-c2nnc(SCC(=O)Nc3cc(C(F)(F)F)cc(C(F)(F)F)c3)n2C)cs1 -3.69%
CC(=O)Nc1cccc(-c2ccnc3c2CC(C)(C(=O)NCc2ccccc2)O3)c1 (stereo not given) -11.3%
Fc1cccc(Cc2c(-c3cccc(Cl)c3)nc3ccc(Br)cn23)c1 -20.5%
CCOC(=O)c1ccc(N2C(=O)CC(N3CCN(C(=O)c4ccccc4)CC3)C2=O)cc1 (stereo not given) -7.68%
Cc1csc2nc(COC(=O)c3cccc(N(C)C)c3)cc(=O)n12 6.38%
O=C(CCCCCn1c(=S)[nH]c2cc3c(cc2c1=O)OCO3)N1CCN(c2ccc(F)cc2)CC1 -8.71%
COc1ccccc1NC(=O)COC(=O)c1ccccc1SCC(=O)N1CCCC1 -4.49%
Cc1ccnc(NC(=O)C(C)N2C(=O)c3ccccc3C2=O)c1 (stereo not given) -0.26%
COc1ccc(NC(=O)NC2CC3CCCC(C2)N3Cc2ccccc2)cc1 (stereo not given) 1.24%
CC1(c2cccc(Br)c2)NC(=O)N(CC(=O)NCCC2=CCCCC2)C1=O (stereo not given) -4.07%
O=C(O/N=C(/c1ccccc1)c1ccncc1)c1ccccc1[N+](=O)[O-] 0.78%
Cc1ccccc1CNC(=O)CCC(=O)N1Cc2ccccc2Oc2ncccc21 -0.29%
CN(CC(=O)Nc1ccc(F)cc1)CC(=O)Nc1ccc(Cl)c(S(=O)(=O)N2CCOCC2)c1 -20.8%
COc1ccc(C(C#N)=C2C=CC(=NO)c3ccccc32)cc1 22%
Cc1cc(NC(=O)c2cc3ccccc3o2)no1 0.12%
COc1ccc(CCNC(=O)COC(=O)c2ccc[nH]c2=O)cc1 -7.65%
CC(=O)N1C[C@@H](CO)[C@@H](N(C)C(=O)c2ccco2)C[C@H]1c1ccccc1 30.9%

inhibition, active:
CC(C)OCCCNc1ncnc2c1[nH]c1ccc(F)cc12 49.6%
Cc1cc(C)cc(NC(=O)C(OC(=O)c2ccc(O)cc2)c2ccccc2)c1 (stereo not given) 29.5%
COc1ccc2[nH]c(=O)c(CN(Cc3cccnc3)S(=O)(=O)c3ccccc3F)cc2c1 30.8%
c1ccc(-c2ccccc2OCCN2CCCCC2)cc1 33.7%
O=C(CN1CCCCCC1)N1c2ccccc2Sc2ccc(C(F)(F)F)cc21 102%
Cc1nc2c(OCc3cccc(Cl)c3)cccn2c1N(C)CC1CC1 68.1%
Cn1cncc1COC(=O)c1ccc(Cl)cc1 88.4%
COc1ccc(CN(C)C(=O)c2cc(-c3ccc(C)cc3C)nc3ccccc23)c(OC)c1OC 26.6%
CC(C(=O)Nc1ccc(S(=O)(=O)N2CCCC2)cc1)N(C)Cc1ccc(F)cc1 (stereo not given) 53.5%
CN(CC(=O)Nc1ccc(S(=O)(=O)N2CCCC2)cc1)Cc1ccc(Cl)c(Cl)c1 34.9%
O=C(Nc1ccncc1)c1cc2ccccc2o1 11.1%
CSc1ncccc1C(=O)NCC(c1ccco1)N1CCCCC1 (stereo not given) 34.8%
O=C(CSc1nc2c(cnn2-c2ccc(F)cc2)c(=O)[nH]1)N1CCCCCC1 39.7%
O=c1[nH]c2ccccc2n1C1CCN(CCOc2ccccc2)CC1 78.4%
CCCc1nc2ccccc2c(C(=O)OCc2nnc(-c3cc(OC)c(OC)c(OC)c3)o2)c1CC 24.3%
O=C(Oc1ccc(-c2nnco2)cc1)c1ccc(F)c(S(=O)(=O)N2CCOCC2)c1 38.5%
Cc1cccc(-c2nc3ccc(C(=O)NCCN4CCN(C)CC4)cc3nc2-c2cccc(C)c2)c1 46.9%
OCCC1CN(Cc2ccc3nsnc3c2)CCN1C1CCCCC1 (stereo not given) 31.7%
CCCOc1ccc(F)cc1-c1cc(C(=O)Nc2ccc(F)c(Cl)c2)[nH]n1 58.9%
